Inconclusive results are not listed. The source holds several records for some structures; these can differ, active in one and inactive in another. Activity calls are given as the source filed them. The calls were made as follows: active = hit-call score of the fitted dose curve at least 0.9, where 1 is the maximum; inconclusive = response in the unintended direction; inactive = score below 0.9.
What was measured:
[1] = biological target: Cellular tumor antigen p53 (Homo sapiens) (UniProt P04637); assay: TOX21_p53_BLA_p2_ratio: Tox21 HCT-116 p53 Agonism Beta-lactamase Assay, Ratio, Phase 2 (AID 2283592)
Sequence of Cellular tumor antigen p53 (Homo sapiens) (P04637 whole entry, looked up): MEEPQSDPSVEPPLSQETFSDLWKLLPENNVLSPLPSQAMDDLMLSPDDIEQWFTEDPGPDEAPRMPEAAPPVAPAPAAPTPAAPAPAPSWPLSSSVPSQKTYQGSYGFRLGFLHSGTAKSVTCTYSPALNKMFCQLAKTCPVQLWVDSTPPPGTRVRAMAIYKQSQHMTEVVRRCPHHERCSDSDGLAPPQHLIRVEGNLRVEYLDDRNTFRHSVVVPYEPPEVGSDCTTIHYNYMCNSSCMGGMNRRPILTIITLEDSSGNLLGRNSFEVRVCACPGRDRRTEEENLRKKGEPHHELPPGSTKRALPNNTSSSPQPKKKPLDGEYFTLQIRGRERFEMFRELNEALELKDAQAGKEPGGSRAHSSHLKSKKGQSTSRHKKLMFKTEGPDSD
Method in brief: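 Plated HCT116 p53-bla cells (4000/well) received compound after 5 h, then 16 h at 37C/5% CO2. CCF4-AM added, 2 h RT. Ratio of 460 to 530 nm emission taken as the p53 reporter signal.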

[2] = biological target: Cellular tumor antigen p53 (Homo sapiens) (UniProt P04637); assay: TOX21_p53_BLA_p3_ratio: Tox21 HCT-116 p53 Agonism Beta-lactamase Assay, Ratio, Phase 3 (AID 2283596)
Method in brief: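 Cells were seeded at 4000/well, rested 5 h at 37C, then dosed with DMSO compound solutions (217-fold dilution) for 16 h. CCF4-AM substrate was loaded for 2 h at room temperature, and the 460/530 nm emission ratio was fitted for gain of signal versus DMSO.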

[3] = TOX21_p53_BLA_p4_viability: Viability Assessment in the Tox21 HCT-116 p53 Agonism Beta-lactamase Assay, Phase 4 (AID 2283597);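 also: hits lower the luminescence signal meaning cytotoxicity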
Method in brief: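 Readout: ATP luminescence (CellTiter-Glo), measured 30 min after reagent addition at RT. The reagent followed a 2 h CCF4-AM incubation, and the cells had been exposed to compound for 16 h at 37C.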

[4] = biological target: Cellular tumor antigen p53 (Homo sapiens) (UniProt P04637); assay: TOX21_p53_BLA_p5_ratio: Tox21 HCT-116 p53 Agonism Beta-lactamase Assay, Ratio, Phase 5 (AID 2283599)
Method in brief: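 HCT-116 p53-bla cells (4000/well) plated 5 h, dosed with compound (217-fold DMSO dilution) for 16 h at 37 C; CCF4-AM substrate 2 h at room temperature. Activity is the 460/530 nm emission ratio (405 nm excitation), fitted in gain-of-signal direction versus DMSO.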

[5] = TOX21_p53_BLA_p5_viability: Viability Assessment in the Tox21 HCT-116 p53 Agonism Beta-lactamase Assay, Phase 5 (AID 2283600)
Method in brief: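 Workflow: seed 4000 cells per well, wait 5 h, add compounds (DMSO, 217-fold dilution), incubate 16 h, load CCF4-AM 2 h, add CellTiter-Glo, read luminescence after 30 min.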

[6] = TOX21_p53_BLA_p3_viability: Viability Assessment in the Tox21 HCT-116 p53 Agonism Beta-lactamase Assay, Phase 3 (AID 2283593);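 also: cells exposed to compound for 16 h before reading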
Method in brief: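 HCT116 cells, 4000/well, dosed 5 h after plating by pin transfer (217-fold dilution from DMSO stock) and incubated 16 h at 37C, 5% CO2. Viability read as ATP luminescence with CellTiter-Glo after 30 min at room temperature.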

[7] = biological target: Cellular tumor antigen p53 (Homo sapiens) (UniProt P04637); assay: TOX21_p53_BLA_p4_ratio: Tox21 HCT-116 p53 Agonism Beta-lactamase Assay, Ratio, Phase 4 (AID 2283601)
Method in brief: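 HCT-116 p53 beta-lactamase reporter cells (4000/well) preincubated 5 h, then compound (217-fold dilution of DMSO stock) for 16 h at 37C. CCF4-AM substrate added 2 h at room temperature; 460/530 nm emission ratio fitted upward versus DMSO.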

[8] = system: Thyroperoxidase (TPO), gene 54314; assay: CCTE_Simmons_AUR_rTPO: CCTE's Amplex UltraRed Assay for Thyroperoxidase (TPO) Inhibition, Simmons Lab (AID 2283662);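 as to AC50: potency for loss of signal meaning inhibition of peroxidase activity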
Method in brief: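 Rat thyroid microsomes (5 ug protein) with 25 uM Amplex UltraRed and 300 uM H2O2 in 200 mM phosphate buffer, 30 min at 37C in dark; fluorescence 544/590 nm. Eight concentrations, 5 nM–87.5 uM final, 0.5% DMSO, triplicate biological replicates.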

[9] = CCTE_Simmons_CellTiterGLO_HEK293T: Viability Assessment in CCTE's Assays for Thyroperoxidase (TPO) Inhibition, Simmons Lab (AID 2283665)
Method in brief: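 ATP depletion measured in HEK293T cells after 24 h dosing (8 concentrations, 5 nM–87.5 uM final; DMSO 0.5%) using CellTiter-Glo luminescence; curves fit for loss of signal against DMSO baseline.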

Measured: AC50

c1ccc(-c2ccccn2)nc1
inactive: [1] | [2] | [3] | [4] | [5]

O=C(OCC1CCC2OC2C1)C1CCC2OC2C1 (centres undefined)
inactive: [1] | [2] | [3] | [4] | [5]

CCOc1ccc(N)c([N+](=O)[O-])c1
inactive: [1] | [6] | [4] | [5]

O=C1CCCN1CCO
inactive: [1] | [2] | [3] | [4] | [5] | [7]

CC(C)CC(O)Cc1ccccc1 (centres undefined)
inactive: [1] | [2] | [3] | [4]

CC1(C)S[C@@H]2[C@H](NC(=O)COc3ccccc3)C(=O)N2[C@H]1C(=O)O
inactive: [1] | [2] | [3] | [4] | [7]

NNC(=O)c1cccc(C(=O)NN)c1
inactive: [1] | [2] | [3] | [4] | [7]

Cc1ccccc1C
inactive: [1] | [6] | [5] | [7]

C=CCOCC(O)CCl (centres undefined)
inactive: [1] | [6] | [4] | [5] | [7]

c1ccc(CNCc2ccccc2)cc1
inactive: [1] | [2] | [3]

CCC(Cc1ccccc1)(C(=O)c1ccc(N2CCOCC2)cc1)N(C)C (centres undefined)
inactive: [1] | [2] | [3] | [5] | [7]

C=C(C)c1cccc(C(C)(C)N=C=O)c1
inactive: [1] | [6] | [4] | [5]

O=C1CCCC1
inactive: [1] | [2] | [3] | [4] | [5]

CO[Si](OC)(OC)c1ccccc1
inactive: [1] | [2] | [3] | [7]

CCO[Si](CCCN=C=O)(OCC)OCC
inactive: [1] | [2]

CC(C)c1ccc(C#N)cc1
inactive: [1] | [6] | [5]

c1ccc2c(c1)ccc1cc3c(ccc4ccccc43)cc12
inactive: [1] | [2] | [3] | [4] | [5] | [8] | [9]

NC(CO)(CO)CO
inactive: [1] | [2] | [3] | [4] | [5] | [7]

CCCCCCOc1cc(C)c(O)c(C)c1C
inactive: [1] | [6] | [4]
active: [3] 46.1 µM | [7] 82.5 µM

O=C(c1ccc(O)cc1)c1ccc(O)cc1O
inactive: [1] | [2] | [7]
active: [2] 68.5 µM | [7] 72.9 µM

O=C(Cl)c1cc(C(=O)Cl)cc(C(=O)Cl)c1
inactive: [1] | [2] | [3] | [5]

O=C1c2ccccc2C(=O)C1c1nc2ccccc2c(Br)c1O
inactive: [1] | [6] | [3] | [5] | [7]

CC1=NC(C)OC1C (centres undefined)
inactive: [1] | [6] | [4] | [5] | [7]

C=C[Si](C)(C)O[Si](C)(C)C=C
inactive: [1] | [2]

CCOC(=O)c1ccccc1C(=C1C=C(Br)C(=O)C(Br)=C1)c1cc(Br)c(O)c(Br)c1
active: [1] 10.2 µM | [2] 10.4 µM | [3] 9.49 µM | [4] 15.2 µM | [7] 8.23 µM
inactive: [5]

CC(=O)C=CC1C(C)=CCC(C)C1(C)C (centres undefined)
inactive: [1] | [6] | [4] | [5] | [7]

CCCCCCCCCCCCCCCCCC#N
inactive: [1] | [2] | [3] | [4] | [5]

O=Cc1ccc(CO)o1
inactive: [1] | [2] | [3] | [4] | [5] | [7]

CCOC(=O)Cc1cccc2ccccc12
inactive: [1] | [6] | [3] | [4] | [7]

COc1ccc([C@@H]2CC(=O)c3c(O)cc(O[C@@H]4O[C@H](CO[C@@H]5O[C@@H](C)[C@H](O)[C@@H](O)[C@H]5O)[C@@H](O)[C@H](O)[C@H]4O)cc3O2)cc1OC
inactive: [1] | [2] | [3] | [5]

CCCOCCOCCOCCO
inactive: [1] | [2] | [3] | [4] | [5] | [7]

C1=Cc2ccccc2C1
active: [8] 43.6 µM
inactive: [1] | [6] | [3] | [5]

NC(=O)NNC(N)=O
inactive: [1] | [2] | [3] | [4] | [5]

N#[N+]c1ccc2c(S(=O)(=O)[O-])cccc2c1O
inactive: [1] | [2] | [3] | [4] | [5] | [7]

CC(=O)c1ccc[nH]1
inactive: [1] | [2] | [3] | [4] | [7]

CCOC(=O)CC
inactive: [1] | [6] | [4] | [5] | [7]

CCN(CCO)c1cccc(C)c1
inactive: [1] | [2]

CCC(CC)C(=O)O
inactive: [1] | [6] | [5]

O=c1[nH]c(=O)c2[nH]c(=O)[nH]c2[nH]1
inactive: [1] | [7]

CC(=O)OCC(C)OC(C)=O (centres undefined)
inactive: [1] | [2] | [4] | [7]

O=C1CC2CC1C1CCCC21 (centres undefined)
inactive: [1] | [3] | [4]

O=C1CCCC(=O)O1
inactive: [1] | [3] | [5] | [7]

O=C1CCCCCCCCCCC(=O)OCCO1
inactive: [1] | [2] | [4] | [5] | [7]

COC(=O)c1c(C)cc(O)c(C)c1O
inactive: [1] | [3] | [4] | [5] | [7]
active: [8] 11.6 µM

CCC(=O)Oc1ccc(/C(CC)=C(\CC)c2ccc(OC(=O)CC)cc2)cc1
active: [1] 6.81 µM | [2] 16.4 µM | [4] 5.08 µM
inactive: [5] | [7]

OCCNCc1ccccc1
inactive: [6] | [2] | [3] | [4] | [5]

O=c1c2ccccc2nnn1CCl
inactive: [6] | [2] | [3] | [4] | [5] | [7]

CC(C)COC(=O)C=Cc1ccccc1
inactive: [1] | [2] | [4] | [5] | [7]

CNC(=S)NN
active: [8] 22.5 µM
inactive: [1] | [2] | [5] | [7] | [9]

c1ccc(CCCc2ccncc2)cc1
inactive: [1] | [2] | [5]

CCCCCCCCCCOC(C)=O
inactive: [1] | [2] | [5]

CCc1nccnc1C
inactive: [1] | [3] | [5]

CCCCCCOC(=O)C(C)CC (centres undefined)
inactive: [1] | [3] | [7]

Cc1ccc(C(C)c2ccc(C)c(C)c2)cc1C
inactive: [1] | [2] | [4]

CC(C)CCCC(C)CC=O (centres undefined)
inactive: [1] | [3] | [4] | [5]

CC(C)(C)c1ccc(OC(=O)c2ccccc2O)cc1
inactive: [1] | [3] | [7]

CCO[Si](C)(OCC)OCC
inactive: [1] | [2] | [4] | [5] | [7]

O=C(c1ccccc1)c1ccc(O)c(O)c1O
inactive: [1] | [2] | [4] | [7] | [9]
active: [8] 2.12 µM

Cc1ccc([N+](=O)[O-])cc1S(=O)(=O)O
inactive: [1] | [2] | [5] | [7]

C=CC(C)(CCC=C(C)C)OC(=O)C(C)C (centres undefined)
inactive: [1] | [4] | [7]

Cc1cc(C)c(C(=O)O)c(C)c1
inactive: [1] | [2] | [4] | [7]

Cc1ccc(C(C)(C)C)cc1
inactive: [1] | [2] | [4] | [5] | [7]

CC(=O)OCC(=O)[C@@]12N=C(C)O[C@@H]1C[C@H]1[C@@H]3CCC4=CC(=O)C=C[C@]4(C)[C@H]3[C@@H](O)C[C@@]12C
inactive: [1] | [3] | [5] | [7]

COC(=O)c1cc(Cl)ccc1[N+](=O)[O-]
inactive: [1] | [2] | [4] | [7]

O=C1C=CC(=O)O1
inactive: [1] | [4] | [5] | [7]

CN(C)CCCN(C)C
inactive: [1] | [2] | [5] | [7]

CCN(CC#N)c1cccc(C)c1
inactive: [1] | [3] | [4]

CC(C)CCCCCOC(=O)CCS
inactive: [1] | [2] | [4]

Cc1cnc(NC(=O)C2=C(O)c3ccccc3S(=O)(=O)N2C)s1
inactive: [1] | [2] | [4] | [7]

NC(=O)N=NC(N)=O
inactive: [1] | [3] | [4] | [5]

Cc1cc(C)c(C)cc1C
inactive: [1] | [2] | [4] | [5] | [7]

COC(=O)c1sccc1S(N)(=O)=O
inactive: [1] | [3] | [4] | [7]

O=C(O)c1cc2ccccc2nc1C(=O)O
inactive: [1] | [3] | [4]

CC1=NN(c2cc(S(=O)(=O)O)ccc2Cl)C(=O)C1N=Nc1ccccc1 (centres undefined)
inactive: [1] | [2] | [3] | [7]

Cc1cccc(N)n1
inactive: [1] | [3] | [4] | [5] | [7]

C=CC(=O)OCCC(=O)O
inactive: [1] | [2] | [7]

N[C@H]1C(O)O[C@H](CO)[C@H](O)[C@@H]1O (some centres undefined)
inactive: [6] | [2] | [3] | [4] | [5] | [7]

CCOC(=O)NNc1nncc2ccccc12
inactive: [1] | [2] | [4] | [5] | [7]

COc1ccc(-c2coc3cc(O)ccc3c2=O)cc1
inactive: [6] | [2] | [3] | [5]

CC(C)=CCCC(C)C=O (centres undefined)
inactive: [6] | [3] | [4] | [5]

FC(F)(F)C(=NOCC1OCCO1)c1ccc(Cl)cc1
inactive: [6] | [2] | [3] | [5] | [7]
